Test systems include SK-MEL-2 melanoma; EKVX NSCLC; UO-31 renal; TK-10 renal; ACHN renal; CAKI-1 renal; A498 renal; CCRF-CEM leukemia; MOLT-4 leukemia; SN12C renal.
What all share (test): NCI-60 one-dose screen, 48 h (100 = growth as untreated, 0 = no growth, -100 = all killed)
Conditions in all cases: 10 µM unless noted

This note sets out measurements from PubChem BioAssay (NCI).

This is part of a sample that, as a whole, favours compounds with a hit. Of some 83,000 tested, about 20% had one in any assay.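 Interpretation: 100, growth as untreated; towards 0, rising growth inhibition; 0, no net growth; 0 to -100, cell death. Compounds scoring below 10 were considered active.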 A number with no mark means an inactive call. The source made the active and inactive calls.

Take `Nc1n[nH]c2cccc(C#Cc3cccc(NC(=O)c4cccc(Cl)c4)c3)c12`: the growth in the test with SK-MEL-2 melanoma was 12.7%; with EKVX NSCLC it was 44.9%; with UO-31 renal, 21.5%; in the test with TK-10 renal it was 49.9%; in the test on ACHN renal, 18.2%; in the test on CAKI-1 renal, 18.8%. Moreover, the figures for the growth with A498 renal and with CCRF-CEM leukemia were 50.4% and 15%, respectively.
In the case of `CCN(CC)c1ccnc(CNCCSC(c2ccccc2)(c2ccccc2)c2ccc(C)cc2)c1`, the growth was -92% (active) in the test on SK-MEL-2 melanoma; -84.9% (active) with EKVX NSCLC; -20.8% (active) with UO-31 renal; -85.7% (active) with TK-10 renal; -53% (active) with ACHN renal; -92.3% (active) in the test with CAKI-1 renal. In addition, the growth in the test on A498 renal is -96.8% (active); with CCRF-CEM leukemia, -40.9% (active); in the test with MOLT-4 leukemia, -30.9% (active).
For `Nc1cccc(SCc2cc3ccccc3[nH]c2=O)c1`, the growth with SK-MEL-2 melanoma is 56.4%; in the test on EKVX NSCLC, 43.4%; in the test with UO-31 renal it was 39.1%; in the test on TK-10 renal, 64.3%; in the test on ACHN renal it was 17.6%; in the test on CAKI-1 renal, 34.2%. The growth is 69.7% in the test with A498 renal, 33% with CCRF-CEM leukemia and 36.1% with MOLT-4 leukemia.
For the molecule `CC12CC[C@@H]3[C@]4(C)COC(c5cn[nH]c5-c5ccc(Cl)cc5)O[C@@H]4CC[C@@]3(C)[C@@H]1CC(C1=CCOC1=O)O2` (some centres undefined), the growth in the test on SK-MEL-2 melanoma is 29.7%; in the test with EKVX NSCLC, 36.1%; with SN12C renal it was 48.5%; in the test on TK-10 renal it was 35.3%; with ACHN renal it was 33.8%; in the test on CAKI-1 renal, 49.8%. For the same molecule, the growth with A498 renal is 85.6%; with MOLT-4 leukemia it was -16.8% (active).
Take `CCOc1ccc(C(=O)NC(=S)Nc2ccc(S(N)(=O)=O)cc2)cc1`: the growth in the test with SK-MEL-2 melanoma is 104% [100 µM]; with EKVX NSCLC it was 101% [100 µM]; in the test on UO-31 renal, 77.9% [100 µM]; with TK-10 renal, 92.6% [100 µM]; in the test with ACHN renal, 101% [100 µM]; with CAKI-1 renal, 87.9% [100 µM]. Besides, the growth in the test with A498 renal was 96.6% [100 µM]; in the test with CCRF-CEM leukemia, 101% [100 µM]; with MOLT-4 leukemia, 110% [100 µM].
Regarding `COc1ccc(NC(=O)c2sc3nc(C(C)C)ccc3c2N)cc1`, the growth is 97.5% in the test on SK-MEL-2 melanoma; 43.2% in the test with EKVX NSCLC; 72.5% with UO-31 renal; 93.1% in the test on TK-10 renal; 81.2% in the test with ACHN renal; 80.7% with CAKI-1 renal. Besides, the results for the growth with A498 renal, in the test with CCRF-CEM leukemia and with MOLT-4 leukemia were 84.4%, 54.6% and 67.5%, respectively.
As for `Cc1ccc(C(=O)CSc2nc3ccc(F)cc3c(=O)n2-c2ccc(Cl)cc2)cc1`, the growth was 99.1% in the test on SK-MEL-2 melanoma; 51.1% in the test with EKVX NSCLC; 56.4% with UO-31 renal; 83.7% with TK-10 renal; 33.3% in the test on ACHN renal; 10.1% with CAKI-1 renal. The growth was 55.7% in the test on A498 renal, 75.8% in the test with CCRF-CEM leukemia and 82.4% in the test with MOLT-4 leukemia.
Consider `CCCSc1nc(Nc2ccc(S(N)(=O)=O)cc2)c(C#N)c(-c2cc(OC)c(OC)c(OC)c2)n1`, for which the growth in the test with SK-MEL-2 melanoma is 43%; with EKVX NSCLC it was 36.6%; in the test on UO-31 renal, 2.53% (active); with TK-10 renal, 50.4%; in the test with ACHN renal, 11.8%; in the test on CAKI-1 renal, 25.6%. Moreover, the values for the growth in the test on A498 renal, with CCRF-CEM leukemia and with MOLT-4 leukemia were 80.8%, 8.03% (active) and -35.8% (active), respectively.
With `CCCCCCCCOc1cccc(S(=O)(=O)Nc2ccc(C)cc2C(=O)O)c1`, the growth in the test on SK-MEL-2 melanoma is 89.7%; in the test on EKVX NSCLC it was 92.8%; with UO-31 renal it was 85.9%; in the test on TK-10 renal, 102%; in the test on ACHN renal, 98.1%; in the test on CAKI-1 renal, 85.8%. The growth was 107% in the test with A498 renal, 72.5% in the test with CCRF-CEM leukemia and 90.5% in the test with MOLT-4 leukemia.
Take `O=c1onc(-c2cc3ccccc3nc2Cl)n1-c1cccc2ccccc12`: the growth was 19.6% with SK-MEL-2 melanoma; 29.5% in the test on EKVX NSCLC; 38.2% in the test on UO-31 renal; 78.6% in the test on TK-10 renal; 50.4% in the test with ACHN renal; 29.1% in the test on CAKI-1 renal. Besides, the results for the growth in the test on A498 renal, in the test on CCRF-CEM leukemia and in the test with MOLT-4 leukemia were 90.8%, 33% and 24.5%, respectively.
With `COc1ccc(C2(SCCNCc3cc(N(C)C)ccn3)c3ccccc3C=Cc3ccccc32)cc1`, the growth in the test on SK-MEL-2 melanoma was -34.9% (active); with EKVX NSCLC it was 15.8%; with UO-31 renal it was 33.7%; in the test on TK-10 renal, 50.3%; in the test on ACHN renal it was 37.7%; with CAKI-1 renal, 26.5%. Further, the growth was 65.9% in the test on A498 renal, 8.49% (active) with CCRF-CEM leukemia and 8.17% (active) with MOLT-4 leukemia.
In the case of `COc1ccc(-c2ccnc(SCc3cc4cc(Cl)ccc4[nH]c3=O)n2)cc1`, the growth in the test on SK-MEL-2 melanoma was 99%; in the test with EKVX NSCLC, 57.1%; with UO-31 renal, 79.1%; with TK-10 renal, 19.5%; in the test with ACHN renal it was 55%; with CAKI-1 renal it was 26.2%. In addition, the figures for the growth in the test on A498 renal, with CCRF-CEM leukemia and in the test with MOLT-4 leukemia were 41.6%, 79.1% and 93.6%, respectively.
For `COc1ccc(-c2nc(SC(C)C)nc(NCCc3c[nH]c4ccccc34)c2C#N)cc1`, the growth is 74.6% in the test on SK-MEL-2 melanoma; 30.4% with EKVX NSCLC; 40% in the test with UO-31 renal; 90.6% in the test on TK-10 renal; 48.9% in the test with ACHN renal; 43% with CAKI-1 renal. Also, the growth is 65.9% with A498 renal, 18.5% in the test with CCRF-CEM leukemia and 18.1% in the test on MOLT-4 leukemia.
`CCCSc1nc(NCCc2c[nH]c3ccccc23)c(C#N)c(-c2ccccc2)n1`: the growth in the test on SK-MEL-2 melanoma was 75%; in the test on EKVX NSCLC, 35.7%; in the test with UO-31 renal, 64.5%; in the test on TK-10 renal it was 107%; with ACHN renal, 78.2%; in the test on CAKI-1 renal, 57.1%. In addition, the growth in the test on A498 renal was 82.5%; in the test on CCRF-CEM leukemia, 40.4%; in the test on MOLT-4 leukemia it was 44.7%.
